In PubChem BioAssay (EPA / NIEHS):
Inconclusive results are not listed. The source made the active and inactive calls. The calls were made as follows: active = hit-call score of the fitted dose curve at least 0.9, where 1 is the maximum; inconclusive = response in the unintended direction; inactive = score below 0.9.

Experiment: CLD_ACTIN_24hr: CellzDirect (CLD) Gene Expression Assay for Baseline Control (Actin) at 24 hours (AID 2283670)
Description: CLD_24hr is a cell-based, multiplexed-readout assay that uses hepatocyte, a human liver primary cell, with measurements taken at 24 hours after chemical dosing in a 96-well plate.CLD_ACTIN_24hr is one of 16 assay component(s) measured or calculated from the CLD_24hr assay. It is designed to make measurements of mRNA induction, a form of inducible reporter, as detected with chemiluminescence signals by Quantitative Nuclease Protection Assay (qNPA) technology.Data from the assay component CLD_ACTIN_24hr was analyzed at the endpoint, CLD_ACTIN_24hr, in the positive analysis fitting direction relative to DMSO as the negative control and baseline of activity. Using a type of inducible reporter, gain-of-signal activity can be used to understand changes in the reporter gene as they relate to the gene ACTA1. Furthermore, this assay endpoint can be referred to as a secondary readout, because this assay has produced multiple assay endpoints where this one serves a background control function. To generalize the intended target to other relatable targets, this assay endpoint is annotated to the background measurement intended target family, where subfamily is baseline control.
Human hepatocyte cultures were treated daily for two consecutive days with fresh dosing solutions containing appropriate concentrations of the 320 ToxCast chemicals (chemical identities were blinded to CellzDirect and other ToxCast collaborators), vehicle control (0.2% DMSO), and positive control inducers as summarized in Table 1. Due to the large number of treatment groups and chemicals examined, the ToxCast chemicals were divided into two groups (spanning two independent cultures of hepatocytes from separate donor preparations (Hu778: ToxCast plates 1 and 2; Hu776: ToxCast plates 3 and 4). Each preparation of human hepatocyte cultures was treated with respective vehicle control, medium only control, set of six positive controls/reference chemicals for the five hepatic receptor pathways, and a subset of eight of the ToxCast chemicals (indoxacarb, pyrithiobac-sodium, norflurazon, cyhalofop-butyl, methomyl, thiram, acetochlor, and propiconazole). These replicate data, coupled with internal replicates designed within the blinded ToxCast chemical library, provided additional data to evaluate interindividual differences between hepatocyte preparations and their potential impact on chemical profiles.Cell morphology and integrity were evaluated using phase-contrast microscopy as an indicator of hepatocyte cell health (Tyson & Green, 1987). Cultures for each treatment group (i.e., media, vehicle [0.2% DMSO], positive control inducers [multiple concentrations], and the ToxCast chemicals [multiple concentrations]) were observed and cell morphology was assessed relative to vehicle control cultures at each harvest time point (0, 6, 24, or 48 h). […] Images were evaluated at the conclusion of the study to assess changes in cell integrity and account for the effects of chemical exposure on uncharacteristic changes in concentration-dependent gene expression profiles. The results from these determinations of apparent cytotoxicity were annotated (yes/no) alongside the corresponding qNPA data for reference.At the conclusion of each treatment period, hepatocyte cultures (96-well) were washed with 1 volume of HBSS, lysed by addition of 25 ul ArrayPlate lysis buffer (HTG, Tucson, AZ), and 70 ul/well of Denaturation Oil, denatured by incubation at 95C for 10 min, and frozen at approximately -70C until analysis by nuclease protection assay (qNPA) (Roberts et al., 2007). For qNPA analysis, cell lysates were thawed at 50C for approximately 30 min, qNPA probes were added, and samples were incubated at 95C for 10 min to begin the detection process by denaturing the target RNA, dissociating the duplexes and secondary structure hybridization. At the conclusion of the hybridization period, S1 nuclease reagent was added to each sample to digest all nonprotected nucleotides at 50C for 60-90 min. […]

Question: Which outcome does the source give for `O=C(O)C1(C(=O)Nc2ccc(Cl)cc2Cl)CC1` here?
Answer: The outcome was “inactive”.

Question: With `N#CSCSc1nc2ccccc2s1` as the compound, how does the outcome read?
Answer: The outcome was “inactive”.

Question: For `CCOC(=O)COc1cc(-n2ncc(C(F)(F)F)c(C)c2=O)c(F)cc1Cl`, which outcome is on record?
Answer: The outcome was “inactive”.

Question: With `COc1nc(C)nc(NC(=O)NS(=O)(=O)c2ccccc2OCCCl)n1` as the compound, how does the outcome read?
Answer: Its outcome is “inactive”.

Question: For `COC(=O)c1ccc(CNS(C)(=O)=O)cc1S(=O)(=O)NC(=O)Nc1nc(OC)cc(OC)n1`, which outcome is on record?
Answer: Its outcome is “inactive”.

Question: For `S=C(S)NCCNC(=S)S.[Mn+2].[S-]C([S-])=NCCN=C([S-])[S-].[Zn+2]`, which outcome is on record?
Answer: The outcome was “inactive”.

Question: With `COC(=O)c1ccc(I)cc1S(=O)(=O)NC(=O)Nc1nc(C)nc(OC)n1` as the compound, how does the outcome read?
Answer: The outcome was “inactive”.

Question: With `CC(C)(c1ccc(O)cc1)c1ccc(O)cc1` as the compound, how does the outcome read?
Answer: Its outcome is “inactive”.

Question: Which outcome does the source give for `CCCCCOC(=O)COc1cc(N2C(=O)C3=C(CCCC3)C2=O)c(F)cc1Cl` here?
Answer: Its outcome is “inactive”.

Question: With `COC(=O)c1ccccc1S(=O)(=O)NC(=O)Nc1nc(OC(F)F)cc(OC(F)F)n1` as the compound, how does the outcome read?
Answer: Its outcome is “inactive”.

Question: Which outcome does the source give for `COc1c(Cl)ccc(Cl)c1C(=O)O` here?
Answer: Its outcome is “inactive”.

Question: For `COC(=O)c1c(Cl)nn(C)c1S(=O)(=O)NC(=O)Nc1nc(OC)cc(OC)n1`, which outcome is on record?
Answer: The outcome was “inactive”.

Question: For `CCCCOC(=O)C(C)Oc1ccc(Oc2ccc(C(F)(F)F)cn2)cc1` (configuration not stated), which outcome is on record?
Answer: Its outcome is “inactive”.

Question: For `CC(C)(C)[C@@H](O)[C@@H](Cc1ccc(Cl)cc1)n1cncn1`, which outcome is on record?
Answer: Its outcome is “inactive”.

Question: With `CSC(=O)c1cccc2nnsc12` as the compound, how does the outcome read?
Answer: The outcome was “inactive”.

Question: For `CC1(C)C(C=C(Cl)Cl)C1C(=O)OCc1cccc(Oc2ccccc2)c1` (configuration not stated), which outcome is on record?
Answer: Its outcome is “inactive”.

Question: With `Oc1ccc(C(c2ccc(O)cc2)C(Cl)(Cl)Cl)cc1` as the compound, how does the outcome read?
Answer: Its outcome is “inactive”.

Question: For `CCCN(CCC)C(=O)SCC`, which outcome is on record?
Answer: Its outcome is “inactive”.

Question: For `CCCCCCC(C)OC(=O)COc1nc(F)c(Cl)c(N)c1Cl` (configuration not stated), which outcome is on record?
Answer: Its outcome is “inactive”.

Question: With `COC(=O)c1ccccc1C(=O)O` as the compound, how does the outcome read?
Answer: The outcome was “inactive”.

Question: Which outcome does the source give for `c1ccc(Nc2ccccc2)cc1` here?
Answer: The outcome was “inactive”.

Question: For `CCCCOC(=O)[C@@H](C)Oc1ccc(Oc2ccc(C(F)(F)F)cn2)cc1`, which outcome is on record?
Answer: Its outcome is “inactive”.

Question: For `CCOC(=O)NCCOc1ccc(Oc2ccccc2)cc1`, which outcome is on record?
Answer: Its outcome is “inactive”.

Question: Which outcome does the source give for `C=CCOC(Cn1ccnc1)c1ccc(Cl)cc1Cl` (configuration not stated) here?
Answer: Its outcome is “inactive”.

Question: For `CCCOC(=O)c1ccc(C(=O)OCCC)nc1`, which outcome is on record?
Answer: The outcome was “inactive”.

Question: For `CCC(C)OC(=O)N1CCCCC1CCO` (configuration not stated), which outcome is on record?
Answer: The outcome was “inactive”.

Question: Which outcome does the source give for `CCOC(=O)C(C)Oc1ccc(Oc2nc3ccc(Cl)cc3o2)cc1` (configuration not stated) here?
Answer: The outcome was “inactive”.
